# SNCA expr inhib: inhibitors of alpha-synuclein (SNCA) gene expression. HEK-293 SNCA-luciferase knock-in, luminescence, 24 h. Potency, µM (highest dose often 57.2 µM), without a hit: at the top dose activity change, negative = inhibition, usual class: inhibitors. 140,000 compounds, 0.17% hits;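 also: potency is read from the fitted curve at half-maximal effect; plate controls were DMSO cells for no effect and cell-free wells for full effect; nearly all actives have a fitted effect of over 45% in size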
# KDM5B inh: inhibitors of human KDM5B histone demethylase. Q9UGL1. KDM5B demethylase, FDH-coupled NADH fluorescence (FDH is formaldehyde dehydrogenase). Potency, µM (doses to about 57.7 µM), usual class: inhibitors. 220,000 compounds, 2.6% hits. AID 1347165; also: potency is read from the fitted curve at half-maximal effect; 0% is about no effect; nearly all actives have a fitted effect of over 70% in size
#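 Compound dilutions met 200 nM (final) KDM5BΔAP for 10 min at room temperature before substrate addition. The substrate mix held 12.5 µM H3K4me3 with cofactors 25 µM α-ketoglutarate and 50 µM Fe²⁺. NADH signal gain over 30 min defined activity.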
# SNCA viab count: cell viability loss counter-screen | 150,000 compounds, 0.12% hits | Potency, µM (titrated, usually from 57.1 µM), without a hit: at the highest dose activity change, negative = cytotoxicity, actives largely listed as cytotoxic | HEK-293-SNCA-luc viability, GF-AFC fluorescence, 24 h;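 also: potency is read from the fitted curve at half-maximal effect; 0% = DMSO-treated cells and -100% = medium-only wells without cells; nearly all actives have a fitted effect of over 30% in size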
#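 Cytotoxicity counterscreen: after 24 h compound treatment of genome-edited SNCA-luciferase HEK-293 cells, live-cell protease substrate GF-AFC read by fluorescence after 30 min; activity scaled between DMSO (0%) and medium-only (-100%), curves Hill-fitted.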
# IP6K1 inhibitor: IP6K1 kinase inhibition | Q92551 | activity change, % (series mostly up to about 58 µM) | IP6K1 kinase, ADP-Glo luminescence, 2 h; hits give low values | 140,000 compounds, 0.81% hits; in the data active = activity change below about -25%; also: % is scaled to controls: 0 for no effect and ±100 for the full control effect
# Target sequence (Q92551 whole entry, looked up): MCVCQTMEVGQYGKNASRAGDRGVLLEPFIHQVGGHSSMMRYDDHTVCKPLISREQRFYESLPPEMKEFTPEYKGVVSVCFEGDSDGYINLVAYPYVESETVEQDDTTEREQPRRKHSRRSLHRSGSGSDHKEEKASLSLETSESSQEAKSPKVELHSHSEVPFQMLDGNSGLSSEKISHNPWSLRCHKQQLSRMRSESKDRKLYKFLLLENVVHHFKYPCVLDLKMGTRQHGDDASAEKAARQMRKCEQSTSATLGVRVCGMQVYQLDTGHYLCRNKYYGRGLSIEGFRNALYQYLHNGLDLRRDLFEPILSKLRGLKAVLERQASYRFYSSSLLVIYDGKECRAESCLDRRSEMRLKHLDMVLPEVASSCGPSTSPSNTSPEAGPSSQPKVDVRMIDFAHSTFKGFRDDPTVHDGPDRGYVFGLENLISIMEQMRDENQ
#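 ADP-Glo luminescence measures ADP made by human IP6K1 during a 2 h RT reaction with ATP/IP6 (mix at 1.3 mM/130 uM); top library doses 57.5 and 19.1 uM final.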
# Starred values were filed as active, the others as inactive; i = inactive; ? = inconclusive; · = no result given; ! = not active in a repeat; [ ] = remark or other dose. Shown are actives, neighbours in structure and some others; about 2.9% of the full set was active somewhere. Unless noted, calls follow the shape of the dose curve; as a rule, active = well fitted curve in the direction sought with a large enough effect; inconclusive = small, poorly fitted or top-dose-only effect, or another doubt; inactive = no such curve, though single readings can be large; an effect the other way counts as inactive or inconclusive.
SMILES,SNCA expr inhib,KDM5B inh,SNCA viab count,IP6K1 inhibitor
Cc1c(CNC(=O)c2ccc3nc(-c4ccc(F)cc4)cn3c2)cnn1C,50.4%,28.2µM*,-1.1%,20.6
O=C(NCc1nnc2n1CCC2)c1ccc2nc(-c3ccc(F)cc3)cn2c1,20.8%,31.6µM*,6.4%,11.0
O=C(O)c1ccc(-c2nc3ncccc3[nH]2)cc1,-10.2%[87.6 µM],28.2µM*!,13.1%[87.6 µM],6.8
CN(C)C(=O)c1cc2cccnn2n1,20.5%[87.6 µM],31.6µM*,2.4%[87.6 µM],1.5
Cn1cc(-c2ccc(Cl)cc2)cc1C(=O)O,28.0%,i,-4.9%,-18.5
Cc1noc(C)c1Cc1ccc(C(=O)N2CCc3c(nc4cc(-c5ccccc5)[nH]n4c3=O)C2)o1,23.1%,?,6.4%,0.8
COc1ccc2c(c1)CCN=C2C[C@H]1CN(C(=O)c2cccnc2)CC[C@H]1CC(=O)O,32.3%[87.6 µM],31.6µM*,10.3%[87.6 µM],7.3
CCc1ccccc1OCCN(C)Cc1ncc[nH]1,-0.5%,22.4µM*,-3.8%,2.6
CCOC(=O)c1nn(Cc2ccc(OC)cc2)c2c1CN(C(=O)c1ccc3nc[nH]c3c1)CC2,-3.1%,31.6µM*,2.7%,0.7
CC(C)C(NC(=O)C1CCC1)C(=O)N1CCN(c2ccccn2)CC1 (stereo not drawn),1.2%,22.4µM*,0.5%,4.5
CCCNc1cc(N2CCC(CCC(=O)NCC)CC2)ncn1,2.51µM*,i,-14.7%,12.0
Cc1ncoc1C(=O)NCc1cc(Cl)cc2c(C)c(-c3ccccc3)[nH]c12,-1.4%,35.5µM*,-14.9%,2.1
COc1ccc(-c2ccc(C(=O)NCC(F)(F)F)c(Cl)c2)nn1,·,·,·,-4.0
O=C(CCc1nc2ccccc2[nH]c1=O)N1CCN(CCn2cncn2)CC1,-4.3%,17.8µM*,-7.6%,31.9
N#Cc1ccc(NC(=O)N2CCN(Cc3nc(-c4ccc(Cl)cc4)no3)CC2)cc1,·,i,·,·
COc1ccc(CNC(=O)c2cc(-c3ccc(F)cc3)nc3c2cnn3C)cc1,·,·,·,-11.4
O=C(Cc1ccc(Cl)cc1)NCCNC(=O)c1cccc(-c2ccc(C(F)(F)F)cc2)c1,-27.9%,·,8.4%[12.5 µM],-0.1
CC(C)c1ccc(CNC(=O)c2ccc(Cn3ccn4nc5c(c4c3=O)CCCC5)cc2)cc1,1.9%,28.2µM*,-2.1%,-8.5
COc1ccc2[nH]c(C(=O)N[C@H]3COC[C@H]3Cc3cc(C)no3)c(C)c2c1,14.9%,22.4µM*,5.5%,0.3
CCCOC(=O)C(C#N)c1nc2ccccc2nc1Cl (stereo not drawn),·,i,·,·
COc1cc(NC(=O)c2cn(C3CCCC3)c(=O)c3c2c2ccccc2n3C)cc(OC)c1OC,23.3%,i,-2.4%,-0.1
COc1ccc2nc3n(c2c1)[C@@H](CNCc1ccc(C#N)cc1)COC3,3.4%[87.6 µM],28.2µM*,-18.3%[87.6 µM],-2.6
O=C1Cc2c(-c3cccc(CO)c3)n[nH]c2CN1c1ccccc1,31.3%[87.6 µM],i,-11.4%[87.6 µM],15.0
COCC(=O)N1CCCn2cc(-c3cccc(C#N)c3)nc21,14.8%,25.1µM*,-6.9%,2.1
COc1ccc(CN2CCC[C@H]2c2nc(-c3ccnc(N4CCOCC4)c3)no2)cc1,-1.9%[87.6 µM],31.6µM*,-0.4%[87.6 µM],3.9
SMILES,SNCA expr inhib,KDM5B inh,SNCA viab count,IP6K1 inhibitor
COc1ncc(-c2cc(C(=O)NCc3c(C)cc(C)[nH]c3=O)c3c(c2)N(C(C)C)CCO3)cn1,-27.0%,i,-7.1%,-10.4
COCCNc1cc(-c2noc([C@@H]3CCCN3Cc3ccccn3)n2)ccn1,61.2%[87.6 µM],31.6µM*,-5.8%[87.6 µM],9.1
CC(C)N1CC[C@H](c2nnc(-c3cccnc3)o2)C1,13.5%[87.6 µM],?,-0.2%[87.6 µM],5.4
O=C(CCNc1c(-c2cccc(F)c2)nc2cnccn12)N1CCCC1,-4.1%,28.2µM*,?,7.5
CCC(C)c1ccc(NC(=O)CSc2ncnc3ccccc23)cc1 (stereo not drawn),·,i,·,·
O=C(O)c1ccccc1Nc1ccccc1,21.3%,·,0.4%,·
CC(=O)c1ccc(OCc2ccc(Cl)cc2Cl)cc1,·,i,·,·
O=C(Nc1cc(F)ccc1Cl)c1cc2n(n1)CC(c1ccc(Br)cc1)OC2 (stereo not drawn),?,25.1µM*,1.2%,-0.9
O=[N+]([O-])c1cc(-c2nc(-c3ccccc3)no2)ccc1N1CCCCC1,10µM*,i,6.8%,7.7

# High-throughput results deposited in PubChem BioAssay by National Center for Advancing Translational Sciences (NCATS).
